The source of these data is PubChem BioAssay (NCI).

Values joined by “and” are separate entries in the source; they are usually repeats but may differ in a detail not shown here. Equal entries are not always repeated. About 83,000 compounds went through this panel and 20% of them were active in at least one assay; those are over-represented in the sample as a whole.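 Cell lines were cultured in 96-well plates, exposed to a single compound concentration, and assessed for percent growth 48 hours later.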 Active and inactive are the calls of the source. The calls were made as follows: active = growth percent below 10; inactive = the rest.

This assay has as its system MCF7 breast. The experiment in a line: NCI-60 one-dose screen, 48 h (100 = growth as untreated, 0 = no growth, -100 = all killed). Particulars: 10 µM unless noted.
For the molecule `NC1=NN(c2ccccc2)C2(c3ccncc3C(=O)O)C1C(N)=NN2c1ccccc1` (centres undefined), the growth is 69.3% [100 µM] (inactive) and 90.4% [100 µM] (inactive).
With `Oc1ccccc1-c1n[nH]c(-c2ccccc2O)n1`, the growth is -10.7% [100 µM] (active) and -76.4% [100 µM] (active).
In the case of `CCOC(=O)CCC(NC(=O)c1ccc(OCc2nc3cc(C(F)(F)F)ccc3nc2-c2ccccc2)cc1)C(=O)OCC` (centres undefined), the growth was 32% [100 µM] (inactive) and -53% [100 µM] (active).
The figure for `Oc1ccc(/C=C/c2cc(O)cc3c2C(c2cc(O)cc(O)c2)C(c2ccc(O)c(O)c2)O3)cc1` (centres undefined) is -7.74% [100 µM] (active) and -48.3% [100 µM] (active).
For `O=C1NC(=S)NC1C(Cc1ccccc1)c1ccco1` (centres undefined), the growth is 19% [100 µM] (inactive) and 3.76% [100 µM] (active).
Consider `CCCCOC(=O)C1CN2C(=NC1(C(F)(F)F)C(F)(F)F)Sc1ccccc12` (centres undefined), for which the growth is 6.83% [100 µM] (active) and 25.5% [100 µM] (inactive).
In the case of `N#CC1=C(N)OC(c2cccc([N+](=O)[O-])c2)C1(C#N)C#N` (centres undefined), the growth is -9.78% [100 µM] (active) and -88.5% [100 µM] (active).
For `COc1c2c(c(OC)c3c1c(=O)c1ccccc1n3C)OCO2`, the growth was 9.09% [100 µM] (active).
Turning to `COc1ccc(CC2c3cc(OC)c(OC)c(OC)c3CC[N+]2(C)C)cc1Oc1ccc(CC2c3cc4c(c(OC)c3CCN2C)OCO4)cc1` (centres undefined), the growth was 69.2% [100 µM] (inactive) and 5.51% [100 µM] (active).
